Data from PubChem BioAssay (EPA / NIEHS).
Several values for one entry are separate records, joined by “and”; a condition that tells them apart may be missing. Equal entries are not always repeated. Results filed as inconclusive are left out. Activity calls are given as the source filed them. The calls were made as follows: active = hit-call score of the fitted dose curve at least 0.9, where 1 is the maximum; inconclusive = response in the unintended direction; inactive = score below 0.9.

Tests used:
[1] = NVS_IC_rCaDHPRCh_L: NovaScreen (NVS) Ion Channel Assay for rat Calcium Channel, Type L, Dihydropyridine Site (CaDHPRCh_L) (AID 2283320)
Summary of the method: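 Radioligand binding to dihydropyridine site on rat cortical membranes, filter-based scintillation counting, 1 h after dosing. Screened in duplicate at 25 uM; actives rerun in concentration-response up to 50 uM. Loss of signal versus DMSO baseline.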

[2] = target: human Peripheral-type Benzodiazepine Receptor (PBR), TSPO (gene 706) (UniProt P30536); test: NVS_MP_hPBR: NovaScreen (NVS) Membrane Protein Assay for human Peripheral-type Benzodiazepine Receptor (PBR) (AID 2283331);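 also: hits reduce radioligand binding relative to DMSO baseline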
Sequence of human Peripheral-type Benzodiazepine Receptor (PBR), TSPO (gene 706) (P30536 whole entry, looked up): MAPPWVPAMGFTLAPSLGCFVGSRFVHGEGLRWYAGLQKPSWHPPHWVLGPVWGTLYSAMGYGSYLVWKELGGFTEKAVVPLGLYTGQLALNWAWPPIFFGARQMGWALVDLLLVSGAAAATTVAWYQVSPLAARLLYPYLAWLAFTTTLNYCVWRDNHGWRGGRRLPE
Summary of the method: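 Scintillation counts of filter-bound radioligand served as read-out after 1 h chemical dosing of human colonic membrane preparations. Activity was scored as signal loss against DMSO; initial duplicates at 25 uM, confirmatory concentration series afterward.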

[3] = target: human Constitutive Androstane Receptor (CAR), NR1I3 (gene 9970) (UniProt Q14994); test: NVS_NR_hCAR_Antagonist: NovaScreen (NVS) Nuclear Receptor Binding Assay for human Constitutive Androstane Receptor Antagonism (CAR) (AID 2283344)
Sequence of human Constitutive Androstane Receptor (CAR), NR1I3 (gene 9970) (Q14994 whole entry, looked up): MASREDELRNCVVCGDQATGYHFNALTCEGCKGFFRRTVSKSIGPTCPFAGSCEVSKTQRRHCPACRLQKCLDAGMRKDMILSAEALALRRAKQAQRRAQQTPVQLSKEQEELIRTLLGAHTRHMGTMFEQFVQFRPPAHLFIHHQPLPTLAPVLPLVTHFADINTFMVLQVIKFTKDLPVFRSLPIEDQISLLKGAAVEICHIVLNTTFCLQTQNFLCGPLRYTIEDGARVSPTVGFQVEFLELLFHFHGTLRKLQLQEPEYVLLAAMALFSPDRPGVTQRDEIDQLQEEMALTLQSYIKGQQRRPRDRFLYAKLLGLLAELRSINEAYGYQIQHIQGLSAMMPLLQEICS
Summary of the method: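 Cell-free TR-FRET binding read 1 h after dosing, antagonist mode; loss of signal versus DMSO baseline. Primary screen in duplicate at a single 25 uM; actives retested in concentration series.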

[4] = target: Sodium channel protein type 1 subunit alpha (Rattus norvegicus) (UniProt P04774); test: NVS_IC_rNaCh_site2: NovaScreen (NVS) Ion Channel Assay for rat Sodium Channel, Site 2 (NaCh) (AID 2283322);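 also: hit means loss of radioligand binding signal relative to DMSO so AC50 marks displacement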
Summary of the method: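 Membranes: rat forebrain. Format: competitive radioligand displacement, filter separation, scintillation readout, 1 h exposure. Primary screen in duplicate at 25 uM; actives retested in concentration series.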

[5] = target: Voltage-dependent N-type calcium channel subunit alpha-1B (Rattus norvegicus) (UniProt Q02294); test: NVS_IC_rCaChN: NovaScreen (NVS) Ion Channel Assay for rat Calcium Channel, Type N (CaChN) (AID 2283317)
[6] = target: Bile acid receptor (Homo sapiens) (UniProt Q96RI1); test: NVS_NR_hFXR_Antagonist: NovaScreen (NVS) Nuclear Receptor Binding Assay for human Farnesoid X Receptor Antagonism (FXR) (AID 2283350)
Sequence of Bile acid receptor (Homo sapiens) (Q96RI1 whole entry, looked up): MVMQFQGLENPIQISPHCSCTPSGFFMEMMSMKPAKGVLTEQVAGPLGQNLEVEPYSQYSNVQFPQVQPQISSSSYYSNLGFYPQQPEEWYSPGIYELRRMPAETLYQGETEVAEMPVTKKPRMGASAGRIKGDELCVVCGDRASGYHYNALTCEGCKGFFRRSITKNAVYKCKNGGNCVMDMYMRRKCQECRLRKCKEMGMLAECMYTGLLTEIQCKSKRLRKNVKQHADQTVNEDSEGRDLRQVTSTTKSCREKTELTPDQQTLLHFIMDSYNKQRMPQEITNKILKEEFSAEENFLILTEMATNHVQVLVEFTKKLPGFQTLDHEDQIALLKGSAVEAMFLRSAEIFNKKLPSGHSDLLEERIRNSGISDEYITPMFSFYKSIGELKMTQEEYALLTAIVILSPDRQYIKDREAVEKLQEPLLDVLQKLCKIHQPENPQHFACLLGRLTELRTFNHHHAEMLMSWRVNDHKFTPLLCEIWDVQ
Summary of the method: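 Cell-free TR-FRET ligand-binding read-out on human FXR (NR1H4) in antagonist mode, measured 1 h after dosing. Primary screen in duplicate at 25 uM, actives retested in concentration series; signal loss scored versus DMSO.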

[7] = target: rat Peripheral-type Benzodiazepine Receptor (PBR), Tspo (gene 24230) (UniProt P16257); test: NVS_MP_rPBR: NovaScreen (NVS) Membrane Protein Assay for rat Peripheral-type Benzodiazepine Receptor (PBR) (AID 2283335)
Sequence of rat Peripheral-type Benzodiazepine Receptor (PBR), Tspo (gene 24230) (P16257 whole entry, looked up): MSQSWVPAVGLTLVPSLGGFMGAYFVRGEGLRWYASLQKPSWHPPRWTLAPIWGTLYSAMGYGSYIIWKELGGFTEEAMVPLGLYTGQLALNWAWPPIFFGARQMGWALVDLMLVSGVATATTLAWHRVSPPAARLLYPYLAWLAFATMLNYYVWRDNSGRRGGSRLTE
Summary of the method: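 Radioligand displacement, rat kidney membrane prep, 1 h exposure, filter-based scintillation read; DMSO baseline, loss-of-signal scored. Primary screen at 25 uM in duplicate, actives followed up in concentration series.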

[8] = target: Estrogen receptor (Homo sapiens) (UniProt P03372); test: NVS_NR_hER: NovaScreen (NVS) Nuclear Receptor Binding Assay for human Estrogen Receptor (ER) (AID 2283348)
Sequence of Estrogen receptor (Homo sapiens) (P03372 whole entry, looked up, the tested form may be a part): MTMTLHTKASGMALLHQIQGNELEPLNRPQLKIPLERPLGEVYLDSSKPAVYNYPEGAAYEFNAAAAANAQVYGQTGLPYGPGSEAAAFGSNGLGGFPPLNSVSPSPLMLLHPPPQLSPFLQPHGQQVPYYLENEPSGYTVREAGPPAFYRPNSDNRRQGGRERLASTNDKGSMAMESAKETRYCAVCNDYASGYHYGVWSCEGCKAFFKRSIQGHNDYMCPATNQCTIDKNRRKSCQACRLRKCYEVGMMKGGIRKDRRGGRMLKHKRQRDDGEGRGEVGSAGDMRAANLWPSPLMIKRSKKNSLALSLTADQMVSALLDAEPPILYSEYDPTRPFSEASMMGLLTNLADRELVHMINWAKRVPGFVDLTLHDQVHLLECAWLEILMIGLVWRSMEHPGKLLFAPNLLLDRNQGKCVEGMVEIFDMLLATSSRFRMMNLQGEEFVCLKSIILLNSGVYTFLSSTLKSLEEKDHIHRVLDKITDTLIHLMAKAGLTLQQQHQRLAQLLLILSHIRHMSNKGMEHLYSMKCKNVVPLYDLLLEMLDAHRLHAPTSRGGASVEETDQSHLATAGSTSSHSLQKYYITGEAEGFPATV
Summary of the method: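 Scintillation signal from bound radioligand was measured 18 hours after chemical addition to cell-free MCF7 protein extracts, with DMSO as baseline. Activity was scored as signal loss; compounds ran first at 25 uM in duplicate.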

[9] = target: Estrogen receptor (Homo sapiens) (UniProt P03372); test: OT_ER_ERaERa_1440: Odyssey Thera (OT) 24-hour HEK293T Protein-Complementation Assay for Estrogen Receptor-alpha/-alpha Homodimer (AID 2283349);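 also: hits raise fluorescence above DMSO for agonists and antagonists alike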
Summary of the method: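 Protein-fragment complementation between two human ERα ligand-binding domains (aa 310-547) in stably transfected HEK293T cells was monitored after 24 h treatment, using fluorescence intensity relative to vehicle controls.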

[10] = target: Estrogen receptor (Homo sapiens) (UniProt P03372); test: OT_ER_ERaERa_0480: Odyssey Thera (OT) 8-hour HEK293T Protein-Complementation Assay for Estrogen Receptor-alpha/-alpha Homodimer (AID 2283351);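 also: rise in fluorescence from reassembled reporter fragments on ERα LBD homodimer in nucleus or whole cell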
Summary of the method: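 HEK293T cells stably expressing the human ERα ligand-binding domain (aa 310-547) as a homodimer PCA were dosed with compound for 8 h. Gain of fluorescence intensity versus DMSO vehicle was read by laser scanning cytometry.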

[11] = target: Estrogen receptor (Homo sapiens) + Estrogen receptor beta (Homo sapiens) (UniProt P03372+Q92731); test: OT_ER_ERaERb_0480: Odyssey Thera (OT) 8-hour HEK293T Protein-Complementation Assay for Estrogen Receptor-alpha/-beta Heterodimer (AID 2283352)
Sequence of Estrogen receptor (Homo sapiens) + Estrogen receptor beta (Homo sapiens) (P03372 whole entry, looked up, the tested form may be a part): as above
Sequence of Estrogen receptor (Homo sapiens) + Estrogen receptor beta (Homo sapiens) (Q92731 whole entry, looked up, the tested form may be a part): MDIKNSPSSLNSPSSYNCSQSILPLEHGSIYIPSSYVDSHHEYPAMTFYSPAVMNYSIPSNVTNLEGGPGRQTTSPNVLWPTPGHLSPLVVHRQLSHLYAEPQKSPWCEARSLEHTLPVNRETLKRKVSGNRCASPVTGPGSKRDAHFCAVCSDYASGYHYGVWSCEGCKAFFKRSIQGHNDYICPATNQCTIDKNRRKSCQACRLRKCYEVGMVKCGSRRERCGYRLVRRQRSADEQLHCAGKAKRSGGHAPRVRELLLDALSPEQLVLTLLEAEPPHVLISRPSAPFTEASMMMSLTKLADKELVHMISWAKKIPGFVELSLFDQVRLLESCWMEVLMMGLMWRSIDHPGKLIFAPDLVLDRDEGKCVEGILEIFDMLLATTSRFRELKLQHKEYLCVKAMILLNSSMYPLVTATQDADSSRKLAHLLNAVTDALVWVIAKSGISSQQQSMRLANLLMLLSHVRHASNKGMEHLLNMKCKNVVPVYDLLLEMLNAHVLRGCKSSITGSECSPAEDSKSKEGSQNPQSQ
Summary of the method: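 HEK293T cells expressing ER-alpha/ER-beta LBD fusions to complementary reporter fragments were dosed with compound for 8 hours. Heterodimer formation was read as increased nuclear (agonist) or nuclear plus cytoplasmic (antagonist) mean fluorescence intensity versus DMSO vehicle.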

[12] = target: bovine Estrogen Receptor (ER), ESR1 (gene 407238) (UniProt P49884); test: NVS_NR_bER: NovaScreen (NVS) Nuclear Receptor Binding Assay for bovine Estrogen Receptor (ER) (AID 2283345);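 also: actives lower the bound radioligand count which means they displace the ER ligand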
Sequence of bovine Estrogen Receptor (ER), ESR1 (gene 407238) (P49884 whole entry, looked up): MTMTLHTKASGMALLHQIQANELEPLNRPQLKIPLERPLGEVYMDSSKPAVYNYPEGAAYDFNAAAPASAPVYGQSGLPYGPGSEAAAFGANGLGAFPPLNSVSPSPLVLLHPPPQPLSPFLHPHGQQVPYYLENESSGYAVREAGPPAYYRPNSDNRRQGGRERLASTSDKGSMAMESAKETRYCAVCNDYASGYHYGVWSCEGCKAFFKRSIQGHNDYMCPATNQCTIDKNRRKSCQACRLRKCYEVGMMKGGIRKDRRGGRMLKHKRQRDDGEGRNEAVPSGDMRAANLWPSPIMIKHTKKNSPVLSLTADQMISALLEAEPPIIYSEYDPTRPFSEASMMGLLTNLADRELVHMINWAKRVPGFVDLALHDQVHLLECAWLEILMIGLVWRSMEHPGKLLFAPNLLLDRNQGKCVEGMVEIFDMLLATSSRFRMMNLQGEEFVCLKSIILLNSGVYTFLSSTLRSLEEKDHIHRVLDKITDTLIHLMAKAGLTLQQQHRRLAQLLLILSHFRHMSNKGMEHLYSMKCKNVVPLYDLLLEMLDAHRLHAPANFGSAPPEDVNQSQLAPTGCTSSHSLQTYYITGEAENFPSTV
Summary of the method: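 Cell-free radioligand binding with receptor from bovine uterine membranes, read by scintillation counting 18 h after dosing. Loss of specific binding was scored against DMSO; primary screen at 25 uM in duplicate, actives then run as concentration series.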

[13] = target: rat Glutamate, AMPA Site (AMPA), Gria1 (gene 50592) (UniProt P19490); test: NVS_LGIC_rAMPA: NovaScreen (NVS) Ligand-Gated Ion Channel Assay for rat Glutamate, AMPA Site (AMPA) (AID 2283324)
Sequence of rat Glutamate, AMPA Site (AMPA), Gria1 (gene 50592) (P19490 whole entry, looked up): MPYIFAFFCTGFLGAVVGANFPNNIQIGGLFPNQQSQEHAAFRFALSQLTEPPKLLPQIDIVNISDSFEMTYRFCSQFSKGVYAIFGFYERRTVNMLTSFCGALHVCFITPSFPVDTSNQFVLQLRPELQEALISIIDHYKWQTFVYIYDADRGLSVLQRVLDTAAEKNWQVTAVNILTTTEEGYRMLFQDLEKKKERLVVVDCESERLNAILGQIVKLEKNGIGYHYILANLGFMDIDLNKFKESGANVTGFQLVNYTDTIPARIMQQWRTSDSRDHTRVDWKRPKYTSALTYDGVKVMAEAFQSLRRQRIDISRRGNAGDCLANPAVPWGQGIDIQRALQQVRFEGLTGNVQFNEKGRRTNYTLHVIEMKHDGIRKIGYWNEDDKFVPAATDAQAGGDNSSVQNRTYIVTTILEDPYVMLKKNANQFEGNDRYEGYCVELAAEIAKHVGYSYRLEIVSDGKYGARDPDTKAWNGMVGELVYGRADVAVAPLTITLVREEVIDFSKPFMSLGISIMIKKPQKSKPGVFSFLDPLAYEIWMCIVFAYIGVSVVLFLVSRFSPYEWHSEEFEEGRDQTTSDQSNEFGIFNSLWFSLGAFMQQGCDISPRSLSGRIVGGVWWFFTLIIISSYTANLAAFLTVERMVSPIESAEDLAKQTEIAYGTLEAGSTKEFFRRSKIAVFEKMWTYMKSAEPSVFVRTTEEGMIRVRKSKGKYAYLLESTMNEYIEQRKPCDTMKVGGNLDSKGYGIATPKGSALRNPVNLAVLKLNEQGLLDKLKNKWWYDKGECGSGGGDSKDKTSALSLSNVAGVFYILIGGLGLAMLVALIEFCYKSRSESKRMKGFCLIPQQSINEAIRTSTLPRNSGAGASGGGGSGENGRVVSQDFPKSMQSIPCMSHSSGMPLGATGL
Summary of the method: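 Rat forebrain membranes; radioligand binding read 1 h after dosing by filtration and scintillation counting. Duplicate single-point screen at 25 uM, then concentration-response to 50 uM for threshold hits (e.g. 30% inhibition); loss of signal vs DMSO.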

[14] = target: chimpanzee Androgen Receptor (AR), AR (gene 747460) (UniProt O97775); test: NVS_NR_cAR: NovaScreen (NVS) Nuclear Receptor Binding Assay for chimpanzee Androgen Receptor (AR) (AID 2283346);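 also: radioligand displacement from AR measured by scintillation counting in a cell-free assay; a loss of bound radioligand signal versus DMSO counts as binding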
Sequence of chimpanzee Androgen Receptor (AR), AR (gene 747460) (O97775 whole entry, looked up): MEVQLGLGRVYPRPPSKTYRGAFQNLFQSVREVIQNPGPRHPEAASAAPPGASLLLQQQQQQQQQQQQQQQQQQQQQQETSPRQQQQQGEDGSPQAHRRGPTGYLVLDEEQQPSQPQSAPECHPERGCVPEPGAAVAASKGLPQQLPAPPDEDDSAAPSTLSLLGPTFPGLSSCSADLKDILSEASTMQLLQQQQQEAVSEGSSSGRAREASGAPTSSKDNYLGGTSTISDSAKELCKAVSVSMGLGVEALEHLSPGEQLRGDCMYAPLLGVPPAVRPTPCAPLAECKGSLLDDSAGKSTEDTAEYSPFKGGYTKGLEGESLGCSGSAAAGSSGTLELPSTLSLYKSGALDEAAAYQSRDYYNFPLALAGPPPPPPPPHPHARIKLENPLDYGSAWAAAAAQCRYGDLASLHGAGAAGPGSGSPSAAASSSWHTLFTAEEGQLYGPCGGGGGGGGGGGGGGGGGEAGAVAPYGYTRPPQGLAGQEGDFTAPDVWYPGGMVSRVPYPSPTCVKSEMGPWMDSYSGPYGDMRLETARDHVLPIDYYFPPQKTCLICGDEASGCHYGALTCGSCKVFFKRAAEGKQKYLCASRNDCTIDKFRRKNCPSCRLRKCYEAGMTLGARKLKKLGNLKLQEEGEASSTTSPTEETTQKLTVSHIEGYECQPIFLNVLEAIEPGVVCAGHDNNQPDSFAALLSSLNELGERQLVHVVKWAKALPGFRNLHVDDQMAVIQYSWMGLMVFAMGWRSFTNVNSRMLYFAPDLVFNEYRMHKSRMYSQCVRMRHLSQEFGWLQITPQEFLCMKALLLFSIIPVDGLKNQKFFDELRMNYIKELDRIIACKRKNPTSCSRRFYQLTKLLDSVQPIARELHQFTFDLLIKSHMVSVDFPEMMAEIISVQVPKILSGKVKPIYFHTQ
Summary of the method: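 Cell-free competition binding with insect-cell (Sf9/Sf21) extracted chimpanzee AR; scintillation signal from lysate at 72 h. Screened in duplicate at 25 uM, then concentration-response for actives; fitting relative to DMSO.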

SMILES: Clc1cccc(Cl)c1
- outcome [1]: inactive
- outcome [2]: inactive
- outcome [3]: inactive

SMILES: CCCCCCCCCCBr
- outcome [4]: inactive

SMILES: O=C(O)C1(c2ccc3c(c2)OC[C@H](Cc2ccc(-c4ccccc4)cc2)[C@H]3O)CCCC1
- outcome [5]: inactive
- outcome [6]: inactive

SMILES: CCCCOP(=O)(CCCC)OCCCC
- AC50 [2]: 6.98 µM (active)
- AC50 [7]: 1.62 µM (active)

SMILES: CC(C)N(C(=O)CCl)c1ccccc1
- AC50 [2]: 7.59 µM (active) and 7.28 µM (active)
- AC50 [7]: 3.16 µM (active) and 407 nM (active)
- outcome [8]: inactive
- outcome [9]: inactive
- outcome [10]: inactive
- outcome [11]: inactive

SMILES: Brc1c(Br)c(Br)c(Oc2c(Br)c(Br)c(Br)c(Br)c2Br)c(Br)c1Br
- outcome [4]: inactive

SMILES: COCC(=O)N(c1c(C)cccc1C)[C@H](C)C(=O)OC
- outcome [2]: inactive

SMILES: CCOP(=O)(OCC)OC(=CCl)c1ccc(Cl)cc1Cl
- AC50 [2]: 2.12 µM (active)
- AC50 [7]: 1.65 µM (active)
- outcome [12]: inactive

SMILES: CCOC(=O)C(SP(=S)(OC)OC)c1ccccc1 (stereo not drawn)
- AC50 [2]: 13.4 µM (active)
- AC50 [7]: 7.41 µM (active)

SMILES: CN(C)C(=S)S
- outcome [13]: inactive

SMILES: Cc1ccccc1OP(=O)(Oc1ccccc1C)Oc1ccccc1C
- AC50 [2]: 0.8 µM (active)
- AC50 [7]: 17.1 µM (active)

SMILES: OC(Cc1ccccc1Cl)(Cn1cncn1)C1(Cl)CC1 (stereo not drawn)
- AC50 [4]: 6.73 µM (active)
- outcome [14]: inactive

SMILES: COC(=O)Nc1cccc(OC(=O)Nc2cccc(C)c2)c1
- AC50 [2]: 0.323 µM (active)

SMILES: CCOP(=S)(OCC)O/N=C(\C#N)c1ccccc1
- outcome [2]: inactive
- AC50 [7]: 16.2 µM (active)

SMILES: CCOP(=S)(OCC)SCS(=O)(=O)C(C)(C)C
- outcome [4]: inactive
- AC50 [2]: 12.9 µM (active)
- AC50 [7]: 2.02 µM (active)

SMILES: O=S1(=O)OC(c2cc(Br)c(O)c(Br)c2)(c2cc(Br)c(O)c(Br)c2)c2ccccc21
- AC50 [2]: 5.29 µM (active)
- AC50 [14]: 18.1 µM (active)
- outcome [8]: inactive
- outcome [9]: inactive
- outcome [10]: inactive
- AC50 [11]: 15.2 µM (active)
